Experimental data taken from the supplement of paper PMC10849652.
Targets with a hit are over-represented here; the source holds about 7,900 in all. About 0.6% of all pairs of compound and target were hits.

What was measured:
Test in all cases: log2 fold change, soluble protein after heating vs DMSO (PISA); higher = thermal stabilisation; K562 cells, 10 uM, 30 min; active = over 0.2 and 3.5 SD of the protein, either way, in both replicates (recomputed)
[1] = compound: CC[C@@H]1C(=O)N(C)c2cnc(Nc3ccc(C(=O)NC4CCN(C)CC4)cc3OC)nc2N1C1CCCC1
In short: (§1)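 K562 cells at 2×10^6 cells/mL were treated for 30 min with 10 μM compound, and aliquots were heated for 3 min over 48°C-58°C before pooling. Extraction used PBS with 0.5% NP-40 at 4°C, and soluble protein was the supernatant after 21,000xg for 90 min, measured by TMTpro 16plex LC-MS/MS with channel sums equalised. Thermal stability values, relative to control samples and from duplicates, are log2 fold changes.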

volasertib = compound: CC[C@@H]1C(=O)N(C)c2cnc(Nc3ccc(C(=O)N[C@H]4CC[C@H](N5CCN(CC6CC6)CC5)CC4)cc3OC)nc2N1C(C)C [volasertib]
In short: as §1

[2] = compound: CC[C@H](C)N1C=C(C2=C(C=C(C=C21)C3=CN=C(C=C3)N4CCNCC4)C(=O)NCC5=C(C=C(NC5=O)C)C)C
In short: as §1

epoxomicin = compound: CC[C@H](C)[C@@H](C(=O)N[C@@H]([C@@H](C)O)C(=O)N[C@@H](CC(C)C)C(=O)[C@]1(CO1)C)NC(=O)[C@H]([C@@H](C)CC)N(C)C(=O)C [epoxomicin]
In short: as §1

[3] = compound: CCn1c(C(=O)N(C2CC2)C2CC2)cc2c3c(ncn3C)c(Nc3cc(C)n(C)n3)nc21
In short: as §1

[4] = compound: CCn1cc(-c2ccnc3[nH]c(-c4cccc(CN(C)C)c4)cc23)c(-c2ccc(NC(=O)N(C)C)cc2)n1
In short: as §1

[5] = compound: CN(C)CC(=O)Nc1ccc2[nH]c(=O)c3ccccc3c2c1
In short: as §1

rosiglitazone = compound: CN(CCOC1=CC=C(C=C1)C[C@H]2C(=O)NC(=O)S2)C3=CC=CC=N3 (racemic) [rosiglitazone]
In short: as §1

[6] = compound: CN1C2=C(C3=C1C(=O)N(N=C3)CC4=CC(=CC=C4)N)SC(=C2)S(=O)C
In short: as §1

[7] = compound: CN1CCC(CNc2ccc3ncc(-c4cccc(OC(F)(F)F)c4)n3n2)CC1
In short: as §1

Measured: log2 fold change

KIF11 (UniProt P52732)
inactive: [1] 0.016 | volasertib -0.42 | [2] 0.081 | epoxomicin -0.032 | [3] -0.076 | [4] 0.023 | [5] 0.041 | rosiglitazone 0.031 | [6] 0.182 | [7] 0.022

LPIN1 isoform 7 (UniProt Q14693)
inactive: [1] 0.06 | volasertib -0.002 | [2] 0.063 | epoxomicin 0.098 | [3] 0.011 | [4] -0.045 | [5] 0.012 | rosiglitazone 0.055 | [6] 0.008 | [7] -0.016

MAGEC2 (UniProt Q9UBF1)
inactive: [1] -0.017 | volasertib -0.146 | [2] 0.028 | epoxomicin -0.062 | [3] 0.038 | [4] -0.048 | [5] -0.007 | rosiglitazone 0.011 | [6] -0.063 | [7] 0

LUC7L2 (UniProt Q9Y383)
inactive: [1] -0.171 | [2] 0.044 | epoxomicin -0.017 | [3] 0.003 | [4] -0.003 | [5] -0.001 | rosiglitazone 0.011 | [6] -0.025 | [7] -0.073
active: volasertib -0.345

MFSD5 isoform 2 (UniProt Q6N075)
active: epoxomicin 0.427
inactive: [1] 0.052 | volasertib 0.111 | [2] -0.124 | [3] -0.012 | [4] 0.028 | [5] -0.092 | rosiglitazone -0.032 | [6] -0.056 | [7] 0.14

IK (UniProt Q13123)
inactive: [1] -0.136 | [2] 0.02 | epoxomicin 0.125 | [3] -0.053 | [4] 0.069 | [5] -0.034 | rosiglitazone 0.02 | [6] 0.145 | [7] -0.035
active: volasertib -0.366

JMJD6 isoform 3 (UniProt Q6NYC1)
active: volasertib -0.306
inactive: [1] -0.044 | [2] -0.012 | epoxomicin -0.015 | [3] -0.037 | [4] -0.009 | [5] -0.006 | rosiglitazone 0.031 | [6] 0.006 | [7] -0.09

MIA2 (UniProt Q96PC5)
active: volasertib -0.29
inactive: [1] -0.039 | [2] 0.005 | epoxomicin 0.037 | [3] -0.009 | [4] 0.054 | [5] 0.005 | rosiglitazone 0.034 | [6] 0.031 | [7] 0.053

MAPRE3 (UniProt Q9UPY8)
inactive: [1] -0.105 | volasertib -0.226 | [2] 0.101 | epoxomicin 0.01 | [3] 0.009 | [4] -0.041 | [5] -0.009 | rosiglitazone 0.051 | [6] -0.068 | [7] -0.061

MFAP3 (UniProt P55082)
inactive: epoxomicin -0.054 | [5] -0.118 | rosiglitazone 0.046 | [6] -0.008

LRRCC1 (UniProt Q9C099)
inactive: [6] 0.281

LEPROT (UniProt O15243)
inactive: [1] -0.052 | epoxomicin 0.129 | [3] -0.11 | [4] 0.075 | [6] 0.117 | [7] -0.03

MAPK11 (UniProt Q15759)
inactive: [3] -0.332 | [4] 0.025 | [7] -0.263

ITM2C (UniProt Q9NQX7)
Chain of UniProt Q9NQX7 (Q9NQX7 whole entry, looked up): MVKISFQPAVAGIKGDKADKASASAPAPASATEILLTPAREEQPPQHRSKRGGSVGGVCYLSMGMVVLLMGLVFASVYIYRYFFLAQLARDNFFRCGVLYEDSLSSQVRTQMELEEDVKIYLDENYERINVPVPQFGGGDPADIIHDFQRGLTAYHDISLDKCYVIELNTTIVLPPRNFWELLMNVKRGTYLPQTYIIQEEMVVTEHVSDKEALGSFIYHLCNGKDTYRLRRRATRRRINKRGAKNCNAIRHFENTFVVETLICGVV
inactive: volasertib -0.312 | [2] 0.049 | epoxomicin -0.149 | [3] -0.096 | [4] -0.104 | [5] -0.046 | rosiglitazone 0.069 | [6] 0.125 | [7] 0.218

LAPTM4B (UniProt Q86VI4)
active: [7] 0.968
inactive: [1] 0.063 | [3] -0.12 | [4] 0.216 | rosiglitazone -0.024

IKZF1 isoform 2 (UniProt Q13422)
inactive: [2] -0.011 | [3] -0.034 | [5] -0.043 | rosiglitazone 0.078

LGALS8 isoform 2 (UniProt O00214)
Chain of UniProt O00214 (O00214 whole entry, looked up): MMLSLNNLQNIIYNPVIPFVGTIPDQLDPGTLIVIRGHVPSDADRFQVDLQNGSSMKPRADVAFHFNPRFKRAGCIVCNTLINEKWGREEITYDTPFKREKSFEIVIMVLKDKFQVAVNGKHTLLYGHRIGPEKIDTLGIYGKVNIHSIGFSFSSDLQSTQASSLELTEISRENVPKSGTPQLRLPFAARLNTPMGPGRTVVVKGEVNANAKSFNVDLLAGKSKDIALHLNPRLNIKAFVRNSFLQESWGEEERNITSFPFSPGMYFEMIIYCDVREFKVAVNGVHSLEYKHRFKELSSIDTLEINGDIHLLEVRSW
active: [7] 0.93
inactive: [1] 0.19 | epoxomicin -0.05 | [3] -0.029 | [4] -0.121 | [5] 0.067 | rosiglitazone -0.263 | [6] 0.328

MAGED1 isoform 2 (UniProt Q9Y5V3)
inactive: volasertib -0.306 | [2] -0.01 | epoxomicin -0.053 | [3] 0.01 | [5] 0.012 | [6] 0.399

LOX (UniProt P28300)
Chain of UniProt P28300 (P28300 whole entry, looked up): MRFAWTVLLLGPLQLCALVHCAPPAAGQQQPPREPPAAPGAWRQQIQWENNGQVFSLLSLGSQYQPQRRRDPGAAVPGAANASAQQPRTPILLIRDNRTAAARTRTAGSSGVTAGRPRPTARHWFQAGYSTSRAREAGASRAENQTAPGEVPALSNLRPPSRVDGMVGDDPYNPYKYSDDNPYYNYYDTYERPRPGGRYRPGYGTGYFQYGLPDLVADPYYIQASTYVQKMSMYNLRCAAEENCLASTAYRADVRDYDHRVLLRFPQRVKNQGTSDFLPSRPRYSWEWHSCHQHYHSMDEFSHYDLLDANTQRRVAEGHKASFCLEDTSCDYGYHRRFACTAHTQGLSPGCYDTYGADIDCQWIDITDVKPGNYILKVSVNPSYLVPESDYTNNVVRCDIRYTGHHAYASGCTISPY
inactive: [2] -0.191 | [3] -0.028 | rosiglitazone 0.072

IKZF1 (UniProt R9R4D9)
inactive: volasertib 0.085 | [4] -0.247 | [6] 0.229 | [7] 0.05

MAP2K5 (UniProt Q13163)
inactive: [6] 0.457

IGFBP6 (UniProt P24592)
inactive: [5] -0.186 | [6] 0.107

KIF1B isoform 3 (UniProt O60333)
inactive: [1] 0.193 | [5] -0.032

LSR (UniProt M0QZL9)
inactive: epoxomicin 0.076 | [5] -0.125

KIF21A (UniProt H0YI78)
inactive: [3] -0.05

MED29 (UniProt Q9NX70)
inactive: volasertib -0.115 | [2] 0.055 | [3] -0.044 | [6] -0.056

LYN isoform 2 (UniProt P07948)
inactive: volasertib -0.003 | [2] 0.036 | epoxomicin 0.246 | [3] 0.076 | [5] 0.007

MFSD12 isoform 3 (UniProt Q6NUT3)
Chain of UniProt Q6NUT3 (Q6NUT3 whole entry, looked up): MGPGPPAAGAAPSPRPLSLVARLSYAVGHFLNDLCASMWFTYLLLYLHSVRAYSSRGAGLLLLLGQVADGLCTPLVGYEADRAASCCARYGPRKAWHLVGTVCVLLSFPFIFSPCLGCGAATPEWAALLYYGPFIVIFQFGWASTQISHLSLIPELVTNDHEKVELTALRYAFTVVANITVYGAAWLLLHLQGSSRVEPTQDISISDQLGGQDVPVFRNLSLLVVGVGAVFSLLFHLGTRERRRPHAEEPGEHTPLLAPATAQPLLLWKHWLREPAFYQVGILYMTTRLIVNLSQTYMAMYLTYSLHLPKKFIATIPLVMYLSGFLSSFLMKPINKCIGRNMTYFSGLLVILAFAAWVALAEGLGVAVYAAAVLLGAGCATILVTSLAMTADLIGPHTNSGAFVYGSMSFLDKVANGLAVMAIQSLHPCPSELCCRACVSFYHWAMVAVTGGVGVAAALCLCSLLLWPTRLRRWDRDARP
inactive: [1] -0.005 | [3] 0.077 | [4] -0.006 | [6] 0.075 | [7] -0.305

KMT5A (UniProt Q9NQR1)
inactive: [4] 0.091 | [7] -0.2

LUZP1 (UniProt Q86V48)
inactive: volasertib -0.021 | [2] -0.026 | epoxomicin -0.22 | [3] 0.09 | [4] 0.026 | [5] 0.035 | rosiglitazone 0.026 | [6] 0.026 | [7] -0.039

MAP4K4 isoform 6 (UniProt O95819)
Chain of UniProt O95819 (O95819 whole entry, looked up): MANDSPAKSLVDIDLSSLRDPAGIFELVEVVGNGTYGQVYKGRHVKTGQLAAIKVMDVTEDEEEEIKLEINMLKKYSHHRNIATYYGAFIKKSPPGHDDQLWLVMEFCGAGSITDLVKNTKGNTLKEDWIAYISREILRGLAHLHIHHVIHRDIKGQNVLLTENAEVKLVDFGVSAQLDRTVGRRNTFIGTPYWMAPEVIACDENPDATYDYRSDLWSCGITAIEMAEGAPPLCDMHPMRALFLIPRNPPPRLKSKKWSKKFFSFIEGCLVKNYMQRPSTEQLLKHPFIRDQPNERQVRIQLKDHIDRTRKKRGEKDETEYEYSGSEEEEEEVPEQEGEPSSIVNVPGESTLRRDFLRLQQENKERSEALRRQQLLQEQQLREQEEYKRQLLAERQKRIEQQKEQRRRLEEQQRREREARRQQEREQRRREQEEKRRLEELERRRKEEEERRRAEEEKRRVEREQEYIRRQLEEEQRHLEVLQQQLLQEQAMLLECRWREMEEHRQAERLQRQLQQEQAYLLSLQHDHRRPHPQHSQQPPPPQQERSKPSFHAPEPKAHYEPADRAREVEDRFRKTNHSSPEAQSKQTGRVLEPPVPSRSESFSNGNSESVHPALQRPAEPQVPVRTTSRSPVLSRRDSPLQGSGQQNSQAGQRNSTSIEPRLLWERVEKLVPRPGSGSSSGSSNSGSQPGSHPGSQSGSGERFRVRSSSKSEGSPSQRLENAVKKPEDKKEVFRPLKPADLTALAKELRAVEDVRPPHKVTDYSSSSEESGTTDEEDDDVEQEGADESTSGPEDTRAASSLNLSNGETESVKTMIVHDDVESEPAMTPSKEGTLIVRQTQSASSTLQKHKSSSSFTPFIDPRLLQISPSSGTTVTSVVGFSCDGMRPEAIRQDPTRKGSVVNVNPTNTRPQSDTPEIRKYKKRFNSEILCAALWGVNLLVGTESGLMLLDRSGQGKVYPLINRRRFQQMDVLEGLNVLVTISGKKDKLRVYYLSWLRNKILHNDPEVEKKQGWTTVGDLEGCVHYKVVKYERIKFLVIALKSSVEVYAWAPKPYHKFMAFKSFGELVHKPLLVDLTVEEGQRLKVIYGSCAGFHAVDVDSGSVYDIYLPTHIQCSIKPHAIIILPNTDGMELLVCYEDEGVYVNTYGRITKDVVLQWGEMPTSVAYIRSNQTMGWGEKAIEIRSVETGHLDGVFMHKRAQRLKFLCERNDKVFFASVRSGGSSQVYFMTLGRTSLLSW
inactive: [1] -0.241 | [2] 0.109 | [5] -0.083 | [6] 0.261

LDLRAP1 (UniProt Q5SW96)
inactive: [3] -0.045 | rosiglitazone -0.023

MAP4K5 (UniProt Q9Y4K4)
inactive: volasertib -0.135 | [2] -0.004 | epoxomicin -0.014 | [3] -0.084 | [4] -0.126 | [5] -0.026 | rosiglitazone -0.005 | [7] 0.051

LRRFIP1 isoform 4 (UniProt Q32MZ4)
inactive: epoxomicin -0.113 | [3] -0.1 | [4] 0.212 | [6] 0.105 | [7] 0.349

LIN52 (UniProt Q52LA3)
inactive: [6] 0.003

MED7 (UniProt O43513)
inactive: volasertib 0.139 | [2] -0.287 | epoxomicin 0.127 | [3] 0.015 | [5] 0.021 | rosiglitazone -0.059 | [6] -0.172

MGRN1 isoform 2 (UniProt O60291)
inactive: volasertib -0.115 | [3] 0.071 | [4] -0.072 | rosiglitazone 0.014 | [7] -0.07

MAP3K20 isoform 2 (UniProt Q9NYL2)
Chain of UniProt Q9NYL2 (Q9NYL2 whole entry, looked up): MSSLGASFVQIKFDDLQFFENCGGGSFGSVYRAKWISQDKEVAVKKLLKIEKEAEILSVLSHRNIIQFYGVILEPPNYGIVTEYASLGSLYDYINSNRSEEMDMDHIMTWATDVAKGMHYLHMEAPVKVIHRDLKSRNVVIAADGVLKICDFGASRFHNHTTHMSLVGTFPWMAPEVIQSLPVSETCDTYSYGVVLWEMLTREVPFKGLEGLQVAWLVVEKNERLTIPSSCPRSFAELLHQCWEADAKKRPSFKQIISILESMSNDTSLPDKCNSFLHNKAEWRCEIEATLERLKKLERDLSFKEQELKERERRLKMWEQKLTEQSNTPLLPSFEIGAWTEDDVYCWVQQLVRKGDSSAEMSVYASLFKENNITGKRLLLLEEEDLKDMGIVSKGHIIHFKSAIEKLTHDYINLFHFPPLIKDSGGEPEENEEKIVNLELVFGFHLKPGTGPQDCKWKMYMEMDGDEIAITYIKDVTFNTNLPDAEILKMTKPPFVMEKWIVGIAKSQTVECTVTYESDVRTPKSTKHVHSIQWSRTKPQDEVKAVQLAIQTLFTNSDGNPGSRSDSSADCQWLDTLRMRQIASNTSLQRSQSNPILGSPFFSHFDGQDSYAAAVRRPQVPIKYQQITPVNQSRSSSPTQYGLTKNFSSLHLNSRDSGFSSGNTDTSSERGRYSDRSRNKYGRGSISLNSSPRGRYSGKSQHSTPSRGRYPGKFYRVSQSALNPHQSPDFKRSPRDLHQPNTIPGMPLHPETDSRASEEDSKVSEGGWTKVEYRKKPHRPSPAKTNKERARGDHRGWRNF
inactive: volasertib -0.1 | [2] -0.067 | epoxomicin -0.03 | [3] 0.018

JAK3 (UniProt P52333)
inactive: volasertib -0.075 | [2] 0.09 | epoxomicin -0.033 | [3] 0.081 | [4] 0.128 | [5] -0.042 | rosiglitazone 0.011 | [6] -0.01 | [7] 0.012

MAPRE3 isoform 2 (UniProt Q9UPY8)
inactive: volasertib 0.165 | [2] 0.04

LSR isoform 3 (UniProt Q86X29)
inactive: volasertib -0.096 | [6] 0.047

IPP (UniProt Q9Y573)
inactive: rosiglitazone -0.24

IGFBP3 isoform 2 (UniProt P17936)
inactive: volasertib -0.507 | epoxomicin -0.251 | [4] 0.075 | [5] -0.238 | [6] 0.199 | [7] -0.555

LMBR1 isoform 3 (UniProt Q8WVP7)
Chain of UniProt Q8WVP7 (Q8WVP7 whole entry, looked up): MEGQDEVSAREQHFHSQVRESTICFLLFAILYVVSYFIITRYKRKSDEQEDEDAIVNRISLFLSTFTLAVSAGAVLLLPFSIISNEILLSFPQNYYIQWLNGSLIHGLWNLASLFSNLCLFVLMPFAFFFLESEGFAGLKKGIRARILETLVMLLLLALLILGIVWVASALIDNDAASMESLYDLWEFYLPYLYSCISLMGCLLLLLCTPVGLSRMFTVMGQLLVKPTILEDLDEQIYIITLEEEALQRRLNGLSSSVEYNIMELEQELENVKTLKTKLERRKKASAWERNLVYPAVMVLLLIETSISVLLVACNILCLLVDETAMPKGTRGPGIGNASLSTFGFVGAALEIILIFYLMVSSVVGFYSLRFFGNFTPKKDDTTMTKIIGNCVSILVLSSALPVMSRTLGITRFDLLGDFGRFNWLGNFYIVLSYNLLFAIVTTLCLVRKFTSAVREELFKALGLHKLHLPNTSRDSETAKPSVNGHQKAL
inactive: volasertib -0.452 | epoxomicin 0.26 | [3] -0.074 | [4] -0.456 | [5] 0.049 | rosiglitazone -0.037 | [6] 0.033 | [7] -0.314

MAPK7 (UniProt Q13164)
inactive: epoxomicin 0.093 | [4] -0.049 | [7] -0.125

MAML1 (UniProt Q92585)
inactive: epoxomicin 0.059 | [3] -0.092 | [5] -0.055

INTS5 (UniProt Q6P9B9)
inactive: volasertib -0.152 | [2] 0.049 | epoxomicin 0.052 | [3] -0.046 | [5] -0.003 | rosiglitazone 0.212 | [6] -0.133

ITGA2B (UniProt P08514)
Chain of UniProt P08514 (P08514 whole entry, looked up): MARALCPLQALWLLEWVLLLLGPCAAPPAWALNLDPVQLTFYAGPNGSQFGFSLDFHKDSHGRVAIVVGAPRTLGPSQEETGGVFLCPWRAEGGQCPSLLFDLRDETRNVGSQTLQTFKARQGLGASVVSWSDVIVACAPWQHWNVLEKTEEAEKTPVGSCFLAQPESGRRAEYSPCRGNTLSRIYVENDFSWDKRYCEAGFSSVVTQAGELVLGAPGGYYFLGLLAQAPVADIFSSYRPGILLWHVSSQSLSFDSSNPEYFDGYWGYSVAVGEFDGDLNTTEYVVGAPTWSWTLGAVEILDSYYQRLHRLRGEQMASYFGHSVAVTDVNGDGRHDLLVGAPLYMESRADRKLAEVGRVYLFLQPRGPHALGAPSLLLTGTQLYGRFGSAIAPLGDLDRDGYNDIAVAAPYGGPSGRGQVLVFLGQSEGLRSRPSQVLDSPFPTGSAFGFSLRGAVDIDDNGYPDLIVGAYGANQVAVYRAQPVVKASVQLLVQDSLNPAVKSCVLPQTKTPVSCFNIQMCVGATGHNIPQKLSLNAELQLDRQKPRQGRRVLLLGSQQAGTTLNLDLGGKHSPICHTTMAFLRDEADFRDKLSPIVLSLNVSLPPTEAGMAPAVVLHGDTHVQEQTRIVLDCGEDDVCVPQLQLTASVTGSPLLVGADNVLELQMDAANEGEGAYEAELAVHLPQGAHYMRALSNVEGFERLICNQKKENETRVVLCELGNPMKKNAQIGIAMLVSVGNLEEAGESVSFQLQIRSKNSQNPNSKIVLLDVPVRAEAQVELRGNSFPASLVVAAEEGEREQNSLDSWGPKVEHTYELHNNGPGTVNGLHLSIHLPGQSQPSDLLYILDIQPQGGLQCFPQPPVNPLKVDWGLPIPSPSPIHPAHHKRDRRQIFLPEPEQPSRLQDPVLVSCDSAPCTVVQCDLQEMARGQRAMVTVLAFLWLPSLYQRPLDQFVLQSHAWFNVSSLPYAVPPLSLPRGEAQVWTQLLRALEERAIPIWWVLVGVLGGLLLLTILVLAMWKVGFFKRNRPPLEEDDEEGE
inactive: volasertib 0.134 | [2] -0.211 | epoxomicin -0.089 | [3] -0.011 | [4] -0.173 | [5] 0.067 | [6] 0.117 | [7] -0.07
